PubChem BioAssay (NCATS)
Records with an inconclusive call do not appear. Active and inactive are the calls of the source. Unless noted, the call rests on the fitted dose curve; in most records, active means well fitted curve in the direction sought with a large enough effect; inconclusive means small, poorly fitted or top-dose-only effect, or another doubt; inactive means no such curve, though single readings can be large; an effect the other way counts as inactive or inconclusive.

Key:
[1] = Cytometric Cell-Based qHTS for Inhibitors of the mTORC1 Signaling Pathway in MEF (Tsc2-/-, p53-/-) Cells (AID 2660);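 further: Tsc2 and p53 null MEFs carrying empty vector with compound for 24 h; percent of cells above a phospho-rpS6 to PI ratio cutoff in each well; series mostly up to about 38 µM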
Outline: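 Cells are plated, treated with compound for 24 hrs at 37 degree Celsius, then fixed, blocked and immunostained for phospho-rpS6 Ser235/236. Propidium iodide counterstain follows. Per-well % positive cells is derived from the PI-normalized phospho-S6 signal.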

[2] = High Content Imaging Cell-Based qHTS for Inhibitors of the mTORC1 Signaling Pathway in MEF (Tsc2-/-, p53-/-) Cells (AID 2666);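 further: percent of cells scored positive for phospho-rpS6 Ser235/236 immunostaining by imaging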
Outline: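 MEF Tsc2-/- p53-/- (empty vector), DMEM/10% FBS; cpd 24 h 37 °C; PFA fix, Alexa-488 p-rpS6 S235/236 Ab, Hoechst; imaged; rapamycin-defined inhibition; % positive cells/well.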

[3] = High Content Imaging Cell-Based qHTS for Inhibitors of the mTORC1 Signaling Pathway in MEF Cells (AID 2667);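 further: Tsc2-/- p53-/- MEFs stably re-expressing wild-type Tsc2 exposed 24 h; series mostly up to about 38 µM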
Outline: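 Read-out is the share of phospho-rpS6-positive cells per well, from Hoechst-normalized Alexa-488 Ser235/236 staining imaged on IN Cell. Cells: WT Tsc2-expressing Tsc2-/-, p53-/- MEFs exposed to compound for 24 hrs.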

[4] = Cytometry Cell-Based qHTS for Inhibitors of the mTORC1 Signaling Pathway in MEF cells (AID 2668);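 further: Tsc2-/- p53-/- mouse embryonic fibroblasts stably re-expressing wild-type Tsc2; percent cells positive for phospho-rpS6 Ser235/236 relative to propidium iodide stain; series mostly up to about 38 µM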
Outline: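 In MEFs grown in DMEM + 10% FBS, a 24 hrs compound exposure preceded imaging of phospho-rpS6 Ser235/236 by laser-scanning cytometry.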

[5] = Validation screen for small molecules that induce DNA re-replication in MCF 10A normal breast cells (AID 463097); further: nearly all actives have a fitted effect of over 60% in size
Outline: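 Following 48 hr compound incubation (37 C, 5% CO2), MCF 10A cells receive Hoechst for 40 min at 37 C. Nuclei are then scanned (excitation 405 nm, emission 500-530 nm) for total fluorescence intensity.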

[6] = biological target: Ubiquitin carboxyl-terminal hydrolase 2 (Homo sapiens) (UniProt O75604); assay: qHTS Validation Assay for Inhibitors of Ubiquitin-specific Protease USP2a Using CHOP2 as the Reporter (AID 463106)
Ubiquitin carboxyl-terminal hydrolase 2 (Homo sapiens), sequence (O75604 whole entry, looked up): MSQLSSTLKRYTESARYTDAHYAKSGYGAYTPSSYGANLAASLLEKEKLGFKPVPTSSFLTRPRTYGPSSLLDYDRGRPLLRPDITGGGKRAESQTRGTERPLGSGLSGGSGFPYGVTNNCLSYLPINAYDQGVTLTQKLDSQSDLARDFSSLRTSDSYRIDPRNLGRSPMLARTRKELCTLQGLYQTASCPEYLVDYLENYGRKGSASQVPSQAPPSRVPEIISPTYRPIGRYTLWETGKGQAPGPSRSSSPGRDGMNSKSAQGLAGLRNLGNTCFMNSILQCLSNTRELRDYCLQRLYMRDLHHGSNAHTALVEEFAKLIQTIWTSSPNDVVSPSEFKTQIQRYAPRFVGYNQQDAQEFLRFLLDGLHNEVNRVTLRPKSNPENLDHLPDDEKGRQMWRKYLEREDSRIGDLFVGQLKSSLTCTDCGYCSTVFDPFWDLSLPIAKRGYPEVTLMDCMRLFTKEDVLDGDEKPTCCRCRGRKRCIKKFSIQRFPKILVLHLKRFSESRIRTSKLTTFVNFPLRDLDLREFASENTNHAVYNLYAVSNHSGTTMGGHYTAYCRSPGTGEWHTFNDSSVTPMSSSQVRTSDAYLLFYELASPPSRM
Outline: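 Fluorescence read-out at Ex 485nm/Em 531nm after 60min RT, following addition of 25nM Ub-CHOP2 plus 25nM reporter substrate to USP2 core (10nM) pretreated 30min with compound. Data normalized to NEM full inhibition; concentration-response curves fitted.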

[7] = biological target: DNA polymerase III PolC-type (Bacillus subtilis (strain 168)) (UniProt P13267); assay: qHTS Validation Assay for the Inhibitors of DNA Replication in Gram-Positive Bacteria (AID 485295);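 further: reconstituted holoenzyme with PolC plus beta clamp SSB and primase; PicoGreen fluorescence of double-stranded DNA made on primed circular M13 template; series mostly up to about 57 µM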
Outline: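 Inhibition of DNA synthesis by the reconstituted PolC holoenzyme, monitored through PicoGreen staining of dsDNA formed from ssM13Gori, dNTPs and NTPs, with compound preincubation and room-temperature reaction.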

[8] = biological target: Tumor susceptibility gene 101 protein (Homo sapiens) (UniProt Q99816); assay: qHTS Validation Assay for Iinhibitors of HIV-1 Budding by Blocking the Interaction of PTAP/TSG101 (AID 485342; calls by dose curve)
Tumor susceptibility gene 101 protein (Homo sapiens), sequence (Q99816 whole entry, looked up, the tested form may be a part): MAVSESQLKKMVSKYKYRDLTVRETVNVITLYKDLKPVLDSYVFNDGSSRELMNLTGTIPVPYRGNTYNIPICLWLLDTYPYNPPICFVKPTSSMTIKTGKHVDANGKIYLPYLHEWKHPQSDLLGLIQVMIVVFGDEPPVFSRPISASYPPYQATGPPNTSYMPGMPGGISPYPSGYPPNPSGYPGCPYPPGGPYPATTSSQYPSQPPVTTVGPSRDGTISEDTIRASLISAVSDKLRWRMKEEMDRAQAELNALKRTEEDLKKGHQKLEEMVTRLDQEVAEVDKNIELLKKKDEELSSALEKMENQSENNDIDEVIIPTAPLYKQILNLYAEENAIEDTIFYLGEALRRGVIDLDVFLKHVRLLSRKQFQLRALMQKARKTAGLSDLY
Outline: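 Compound wells held the Tsg101 binding domain (10 uM) and a FITC-conjugated PTAP peptide (50 nM) in buffer at pH 7.5 containing 0.15 M NaCl and 0.01% Tween 20; polarization was recorded after 20 min, r.t.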

[9] = qHTS Validation Assay to Find Inhibitors of Chronic Active B-Cell Receptor Signaling (AID 485345; active means well fitted curve in the direction sought with a large enough effect in the main read-out, with a control signal flat, not every such curve was filed as active)
Outline: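 TMD8 ABC-DLBCL cells stably carrying doxycycline-inducible IkappaBalpha–green luciferase fusion plus unfused red luciferase; compounds 46 uM to 3 nM, 4 h at 37C with doxycycline. Corrected green/red luminescence ratio normalized to 10 uM MG-132 and basal cell wells; curves fitted.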

[10] = biological target: Beta-2 adrenergic receptor (Homo sapiens) (UniProt P07550); assay: qHTS validation assay of beta-arrestin-biased ligands of beta2-adrenergic receptor (AID 485366)
Beta-2 adrenergic receptor (Homo sapiens), sequence (P07550 whole entry, looked up): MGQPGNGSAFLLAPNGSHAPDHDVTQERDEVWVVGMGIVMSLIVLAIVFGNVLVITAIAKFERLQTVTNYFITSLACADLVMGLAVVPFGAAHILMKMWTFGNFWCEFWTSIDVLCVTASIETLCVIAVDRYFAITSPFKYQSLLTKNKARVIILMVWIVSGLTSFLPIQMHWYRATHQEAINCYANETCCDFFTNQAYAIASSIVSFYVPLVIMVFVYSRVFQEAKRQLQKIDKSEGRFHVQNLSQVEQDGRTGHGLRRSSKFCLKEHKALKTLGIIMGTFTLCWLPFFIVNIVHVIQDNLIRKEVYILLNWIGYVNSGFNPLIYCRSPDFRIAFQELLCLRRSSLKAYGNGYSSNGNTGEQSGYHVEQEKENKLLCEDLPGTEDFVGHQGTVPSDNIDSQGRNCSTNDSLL
Outline: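 Compound series up to 46 microM applied to beta2-AR/beta-arrestin Tango cells, 18 hr, 37 degrees C, 5% CO2. Read-out: tTA-driven luciferase luminescence, converted to %Activity; concentration-response curves assigned curve classes.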

[11] = Quantitative high throughput screen for delayed death inhibitors of the malarial parasite plastid, 96 hour incubation (AID 488745);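 further: luciferase-expressing P. falciparum in erythrocytes at 2% hematocrit and 0.1% parasitemia; series mostly up to about 29 µM; nearly all actives have a fitted effect of over 70% in size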
Outline: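 Readout is firefly luciferase luminescence from an integrated reporter in P. falciparum; lower signal marks inhibited growth. Cultures at 2% hematocrit and 0.1% parasitemia were treated with compound across two generations (96 h, 37 C, 5% CO2).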

[12] = Quantitative high throughput screen for delayed death inhibitors of the malarial parasite plastid, 48 hour incubation (AID 488752); further: nearly all actives have a fitted effect of over 65% in size
Outline: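 First, compound was pinned into RPMI 1640 medium containing 0.5% Albumax. Next, reporter-parasite-infected erythrocytes were added to 2% hematocrit and 0.1% parasitemia. After 48 h at 37 C under 5% CO2, luciferase detection reagent was added and luminescence read.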

[13] = biological target: Thioredoxin reductase 1, cytoplasmic (Rattus norvegicus) (UniProt O89049); assay: qHTS Assay for Substrates of Mammalian Selenoprotein Thioredoxin Reductase 1 (TrxR1) (AID 488772);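 further: series mostly up to about 57 µM; a drop in NADPH fluorescence below the no-compound background marks a TrxR1 substrate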
Thioredoxin reductase 1, cytoplasmic (Rattus norvegicus), sequence (O89049 whole entry, looked up): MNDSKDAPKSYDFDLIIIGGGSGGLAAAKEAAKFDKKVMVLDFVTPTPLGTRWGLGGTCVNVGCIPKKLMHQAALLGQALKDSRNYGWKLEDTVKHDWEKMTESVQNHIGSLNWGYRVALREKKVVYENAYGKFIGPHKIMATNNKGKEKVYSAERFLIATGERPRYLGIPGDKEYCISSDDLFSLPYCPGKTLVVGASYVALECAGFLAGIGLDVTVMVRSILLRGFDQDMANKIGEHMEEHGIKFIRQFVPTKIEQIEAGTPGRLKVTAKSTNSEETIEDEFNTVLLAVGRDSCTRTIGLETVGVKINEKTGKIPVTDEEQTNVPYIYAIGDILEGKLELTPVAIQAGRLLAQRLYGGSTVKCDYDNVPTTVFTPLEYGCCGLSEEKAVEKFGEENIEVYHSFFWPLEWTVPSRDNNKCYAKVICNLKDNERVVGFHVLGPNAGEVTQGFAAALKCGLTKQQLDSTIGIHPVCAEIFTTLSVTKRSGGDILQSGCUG
Outline: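 In this dual-purpose format, potential substrates are identified from the first fluorescence read after selenite addition, not from the 8-minute delta. Rat enzyme is preincubated with NADPH and then with compound at ~22 deg C.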

[14] = biological target: Flap endonuclease 1 (Homo sapiens) (UniProt P39748); assay: qHTS Validation Assay for the Inhibitors of Human Flap endonuclease 1 (FEN1) (AID 488816)
Flap endonuclease 1 (Homo sapiens), sequence (P39748 whole entry, looked up): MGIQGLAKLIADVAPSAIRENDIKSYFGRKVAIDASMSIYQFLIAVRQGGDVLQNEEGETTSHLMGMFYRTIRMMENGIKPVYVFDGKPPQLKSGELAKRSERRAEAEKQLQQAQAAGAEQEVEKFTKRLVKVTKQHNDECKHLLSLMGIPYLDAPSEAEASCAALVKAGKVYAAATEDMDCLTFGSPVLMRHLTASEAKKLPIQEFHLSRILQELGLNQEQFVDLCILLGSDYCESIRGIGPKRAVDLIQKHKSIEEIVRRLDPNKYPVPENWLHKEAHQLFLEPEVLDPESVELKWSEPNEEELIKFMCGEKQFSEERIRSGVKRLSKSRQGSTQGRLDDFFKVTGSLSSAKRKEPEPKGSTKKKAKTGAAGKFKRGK
Outline: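 Enzyme reagent 10 nM; cpds pinned; 15 min RT preinc.; substrate 50 nM final; reads t=0 and 15 min; no-enzyme buffer wells as neg. control; normalized data, 4-parameter Hill fit.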

[15] = biological target: Chromobox protein homolog 1 (Homo sapiens) (UniProt P83916); assay: qHTS Validation Assay for Inhibitors of HP1-beta Chromodomain Interactions with Methylated Histone Tails (AID 488953);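 further: loss of AlphaScreen luminescence from HP1-beta binding biotinylated H3K9me3 peptide; series mostly up to about 110 µM; nearly all actives have a fitted effect of over 50% in size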
Chromobox protein homolog 1 (Homo sapiens), sequence (P83916 whole entry, looked up): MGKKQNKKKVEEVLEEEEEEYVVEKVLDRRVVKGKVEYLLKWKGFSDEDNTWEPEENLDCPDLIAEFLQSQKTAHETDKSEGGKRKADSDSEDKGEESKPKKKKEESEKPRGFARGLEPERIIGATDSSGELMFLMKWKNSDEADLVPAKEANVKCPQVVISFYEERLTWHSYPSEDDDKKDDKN
Outline: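 Disruption of preformed HP1-beta:H3K9me3 peptide complexes (both 50 nM, PBS pH 7.4 with 0.01% Tween-20) is measured by AlphaScreen after 30 min compound exposure at room temperature, using streptavidin donor and nickel chelate acceptor beads at 10 ug/mL final.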

[16] = biological target: Methanococcus maripaludis chaperonin (MmCpn) (UniProt Q6LX38); assay: High-Throughput Screening for Modulators of Cytosolic Chaperonin Activity: MmCpn Primary Screen (AID 488978)
Methanococcus maripaludis chaperonin (MmCpn), sequence (Q6LX38 1-543): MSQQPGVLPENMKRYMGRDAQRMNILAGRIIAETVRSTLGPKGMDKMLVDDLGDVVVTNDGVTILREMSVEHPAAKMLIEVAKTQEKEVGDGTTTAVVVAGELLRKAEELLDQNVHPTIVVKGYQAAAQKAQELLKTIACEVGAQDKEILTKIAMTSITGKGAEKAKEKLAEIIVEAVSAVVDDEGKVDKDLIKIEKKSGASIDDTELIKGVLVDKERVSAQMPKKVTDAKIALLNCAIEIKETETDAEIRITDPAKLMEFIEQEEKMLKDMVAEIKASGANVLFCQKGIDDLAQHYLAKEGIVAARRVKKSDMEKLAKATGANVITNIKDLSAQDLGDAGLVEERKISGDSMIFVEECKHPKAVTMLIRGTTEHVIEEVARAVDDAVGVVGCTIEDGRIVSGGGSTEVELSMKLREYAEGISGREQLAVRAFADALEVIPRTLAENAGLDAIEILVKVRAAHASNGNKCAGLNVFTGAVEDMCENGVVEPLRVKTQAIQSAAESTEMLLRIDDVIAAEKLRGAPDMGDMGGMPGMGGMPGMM
Outline: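 HTRF readout (320 nm excitation, 590/665 nm emission) of ADP generated by 50 nM MmCpn hydrolysing 30 uM ATP during 10 min at 37C; compound preincubated 5 min RT.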

[17] = biological target: Thioredoxin reductase 1, cytoplasmic (Rattus norvegicus) (UniProt O89049); assay: qHTS Assay for Inhibitors of Mammalian Selenoprotein Thioredoxin Reductase 1 (TrxR1) (AID 488773); details: Potency: inhibition;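 further: drop in NADPH fluorescence over an 8 min run after selenite addition; series mostly up to about 57 µM; nearly all actives have a fitted effect of over 40% in size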
Outline: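 Inhibition is scored from the loss of NADPH fluorescence between first and last reads of an 8-min kinetic run. Selenite (400 uM) was the substrate, added after 15 min compound preincubation at room temperature.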

[18] = biological target: M-phase phosphoprotein 8 (Homo sapiens) (UniProt Q99549); assay: qHTS Validation Assay for Inhibitors for MPP8 Chromodomain Interactions with Methylated Histone Tails (AID 488949);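 further: 50 nM MPP8 with 50 nM peptide preformed then compounds added for 30 min; AlphaScreen signal from MPP8 chromodomain bound to biotinylated H3K9me3 peptide; top concentration of the series differs between compounds; nearly all actives have a fitted effect of over 55% in size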
M-phase phosphoprotein 8 (Homo sapiens), sequence (Q99549 whole entry, looked up): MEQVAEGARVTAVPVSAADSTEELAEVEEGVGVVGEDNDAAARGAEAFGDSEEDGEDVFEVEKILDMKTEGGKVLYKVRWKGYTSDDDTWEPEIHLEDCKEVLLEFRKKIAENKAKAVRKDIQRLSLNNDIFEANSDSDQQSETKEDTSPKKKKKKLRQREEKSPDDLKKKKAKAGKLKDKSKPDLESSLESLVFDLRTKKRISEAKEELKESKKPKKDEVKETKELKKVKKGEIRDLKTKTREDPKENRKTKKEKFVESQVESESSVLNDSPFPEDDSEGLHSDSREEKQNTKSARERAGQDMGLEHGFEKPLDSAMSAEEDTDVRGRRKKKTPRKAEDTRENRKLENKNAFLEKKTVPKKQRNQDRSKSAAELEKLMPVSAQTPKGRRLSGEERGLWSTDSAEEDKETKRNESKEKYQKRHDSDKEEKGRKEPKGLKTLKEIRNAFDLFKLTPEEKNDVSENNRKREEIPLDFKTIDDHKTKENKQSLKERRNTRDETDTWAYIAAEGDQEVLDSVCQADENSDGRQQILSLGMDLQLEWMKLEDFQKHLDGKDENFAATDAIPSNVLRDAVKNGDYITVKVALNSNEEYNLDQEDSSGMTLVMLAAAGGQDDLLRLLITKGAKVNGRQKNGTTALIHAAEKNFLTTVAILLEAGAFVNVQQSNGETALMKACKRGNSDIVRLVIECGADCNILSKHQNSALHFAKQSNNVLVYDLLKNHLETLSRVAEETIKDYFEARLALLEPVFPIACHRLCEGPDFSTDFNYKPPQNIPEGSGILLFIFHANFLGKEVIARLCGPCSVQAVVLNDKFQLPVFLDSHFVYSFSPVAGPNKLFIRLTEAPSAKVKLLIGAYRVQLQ
Outline: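 Chemiluminescent proximity assay: histidine-tag capture via nickel acceptor beads, biotin peptide via streptavidin donor beads. Protein and peptide each at 50 nM, pH 7.4, with 30 min incubations at room temperature for complex formation, compound exposure and bead binding.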

[19] = biological target: ATP-dependent 6-phosphofructokinase (Trypanosoma brucei brucei) (UniProt O15648); assay: qHTS Validation Assay to Find Inhibitors of T. brucei phosphofructokinase (AID 485368)
ATP-dependent 6-phosphofructokinase (Trypanosoma brucei brucei), sequence (O15648 whole entry, looked up): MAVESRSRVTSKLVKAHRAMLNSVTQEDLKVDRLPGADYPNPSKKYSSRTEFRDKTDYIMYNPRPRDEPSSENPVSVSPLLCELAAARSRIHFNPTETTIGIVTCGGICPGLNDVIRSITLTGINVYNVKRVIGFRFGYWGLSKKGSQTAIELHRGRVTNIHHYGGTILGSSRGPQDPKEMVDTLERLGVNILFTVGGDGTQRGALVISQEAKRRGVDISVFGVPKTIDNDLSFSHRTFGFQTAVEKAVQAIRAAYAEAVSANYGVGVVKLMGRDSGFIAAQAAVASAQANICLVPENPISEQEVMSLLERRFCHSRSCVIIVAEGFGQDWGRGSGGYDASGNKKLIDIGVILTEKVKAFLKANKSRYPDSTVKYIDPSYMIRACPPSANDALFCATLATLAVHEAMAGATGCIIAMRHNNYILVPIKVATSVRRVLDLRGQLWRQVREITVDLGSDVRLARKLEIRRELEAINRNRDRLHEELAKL
Outline: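 qHTS format, up to 57 uM. PFK 1.25 nM; F6P 0.5 mM; ATP 0.1 mM; 5 mM MgCl2, 0.01% Tween20, 0.1% BSA; 0.1 M TEA pH 8.0; 45 min RT; ADP-Glo readout; no-enzyme control = full inhibition.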

Measured: Potency

N[C@@H](Cc1c[nH]c2ccccc12)C(=O)O
not listed: [17] | [18] | [19]
inactive: all other assays above

NC(Cc1cccc(-c2ccccc2CP(=O)(O)O)c1)C(=O)O (configuration not stated)
not listed: [15] | [19]
inactive: all other assays above

CC1CCN(CC[C@H]2CCCN2S(=O)(=O)c2cccc(O)c2)CC1
not listed: [19]
inactive: all other assays above

NCCCCN
not listed: [19]
inactive: all other assays above

CCC(=O)N1CCN(C(=O)c2ccccc2)CC1
not listed: [19]
inactive: all other assays above

CNc1cc(NS(=O)(=O)c2ccc(N)cc2)nc(NC)n1
not listed: [15] | [19]
inactive: all other assays above

Fc1ccc(CN(C2=NCCN2)c2c(Cl)cccc2Cl)cc1
not listed: [11] | [12]
inactive: all other assays above

O=c1ccn([C@@H]2O[C@H](COP(=O)(O)OP(=O)(O)O)[C@@H](O)[C@H]2O)c(=O)[nH]1
not listed: [19]
inactive: all other assays above

NCCCNCCCCNCCCN
not listed: [19]
inactive: all other assays above

COc1cc(C(O)C(=O)O)ccc1O (configuration not stated)
not listed: [18] | [19]
inactive: all other assays above

COc1ccc2c(c1)c(CC(=O)O)c(C)n2C(=O)c1ccccc1
not listed: [19]
inactive: all other assays above

CC(=O)[C@H]1CCC2C3CC=C4C[C@@H](OS(=O)(=O)O)CC[C@]4(C)C3CC[C@@]21C (some centres not stated)
not listed: [14] | [18] | [19]
inactive: all other assays above

O=c1[nH]ccc2c(O)cccc12
not listed: [19]
inactive: all other assays above

COC(=O)C1=C(C)NC(C)=C([N+](=O)[O-])C1c1ccccc1C(F)(F)F (configuration not stated)
not listed: [11] | [12] | [15] | [18]
inactive: all other assays above

c1ccc2c(c1)CC(N1CCN(c3cccc4c3OCCO4)CC1)C2
not listed: [11] | [12] | [15]
inactive: all other assays above

O=C(O)[C@H]1NCCC[C@H]1C(=O)O
not listed: [15] | [19]
inactive: all other assays above

CCCCCCCCCC[Si](C)(C)CCC(=O)NC(Cc1ccc(C)cc1)c1ccccc1 (configuration not stated)
not listed: [19]
inactive: all other assays above
